The values below come from PubChem BioAssay AID488896 (Broad Institute, 2010).

In all, about 320,000 compounds went through this assay and about 3,100 (0.97%) were called active. Only a selection was taken, and actives are over-represented in it overall. Unmarked numbers belong to inactive results.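 How the source made its calls: active means mean replicate inhibition of at least 70% and a set share of replicates each scoring 70 or more; inconclusive means meets just one of the two criteria; inactive means fails both criteria.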

The target in the test is Scavenger receptor class B member 1 (Mus musculus) (UniProt Q61009). The test can be described thus: inhibitors of SR-BI mediated HDL lipid uptake, primary screen, ldlA[mSR-BI] cells, fluorescence, single point (AID 488896).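 Further: 0% = median of neutral control wells and 100% = median of positive control wells.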 Conditions: ldlA[mSR-BI] CHO cells, DiI-HDL uptake fluorescence, 3 h; at 12.5 µM; stronger effect = higher value.
Sequence of Scavenger receptor class B member 1 (Mus musculus) (Q61009 whole entry, looked up): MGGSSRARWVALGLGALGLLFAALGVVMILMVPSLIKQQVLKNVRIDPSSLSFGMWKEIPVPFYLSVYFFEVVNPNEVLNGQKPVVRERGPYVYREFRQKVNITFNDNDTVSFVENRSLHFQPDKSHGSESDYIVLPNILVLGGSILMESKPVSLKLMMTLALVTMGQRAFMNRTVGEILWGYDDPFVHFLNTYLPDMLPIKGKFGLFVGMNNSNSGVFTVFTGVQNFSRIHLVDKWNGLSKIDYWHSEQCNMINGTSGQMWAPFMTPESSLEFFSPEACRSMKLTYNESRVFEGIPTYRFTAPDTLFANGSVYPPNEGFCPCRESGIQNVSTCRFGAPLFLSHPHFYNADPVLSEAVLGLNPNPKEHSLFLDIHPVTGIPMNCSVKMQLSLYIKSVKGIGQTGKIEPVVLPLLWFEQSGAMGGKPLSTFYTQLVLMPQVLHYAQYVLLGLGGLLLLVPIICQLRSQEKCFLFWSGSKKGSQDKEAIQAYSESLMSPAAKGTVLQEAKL
In the case of `Cn1cc(C(=O)c2ccc(Cl)cc2Cl)cc1C(=O)NN`, the inhibition was 25.2%. To `Cc1ccc(C(=O)O)cc1NC(=O)c1ccc(Cn2nc(C)c(Cl)c2C)o1` belongs 4.04%; to `NC1=NOC(=O)C1C1CCCCC1` (stereo unspecified), -14.7%.

Regarding `CCOc1ccc(-n2c(O)c(/C=N/c3ccnn3Cc3ccncc3)c3ccccc3c2=O)cc1`, the inhibition is -0.942%. On to `COc1ccc(C(=O)Nc2ccc(C3(C#N)CCCC3)cc2)cc1OC`, for which the inhibition is 82% (active). On to `COc1ccc(Nc2ncc(F)c(N3CCOCC3)n2)cc1`, for which the inhibition was 22.2%. Regarding `Cc1c(Cl)c([N+](=O)[O-])nn1CCCC(=O)Nc1cc(Cl)ccc1Cl`, the inhibition is -14.8%. `CCOc1ccc(C(C)=O)cc1COC(=O)CN1C(=O)NC2(CCCC2)C1=O`: the inhibition is 28.5%. Regarding `NNC(=O)c1ccc(Cl)cc1Cl`, the inhibition is -14.8%. To `COc1ccccc1NC(=O)N(O)C1(C#N)CCCCC1` belongs 2.4%; to `CCOc1ccc(NC(=O)CN(C)C(=O)Cc2sc(C)nc2-c2ccc(F)cc2)cc1OCC`, 73.5% (active). As to `Cc1nc2ccccc2c(C(=O)O)c1-c1ccccn1`, the inhibition was -15.2%. Under `O=C(Nc1ccc(-c2csc(Nc3cccc(C(F)(F)F)c3)n2)cc1)c1cccc(C(F)(F)F)c1` stands 109% (active); under `O=C(Nc1ccc2ccccc2c1[N+](=O)[O-])c1ccccc1`, 14.4%. Under `O=C1C(=O)N(c2ccccc2)C(c2ccccc2)C1c1ccccc1` (stereo unspecified) stands 3.47%. On to `COc1ccc(C(=O)Cn2nnc(-c3ccc(N4CCOCC4)cc3)n2)cc1OC`, for which the inhibition is 33%. Under `CSCCC(NC(=O)COc1ccccc1)C(=O)N1CCN(c2cccc(C(F)(F)F)c2)CC1` (stereo unspecified) stands 13.3%.

As to `COc1cccc(/C=N/Nc2ccc(S(=O)(=O)Nc3ccccc3C(=O)O)cc2[N+](=O)[O-])c1O`, the inhibition is -4.5%. `COc1cccc(/C=N/Nc2cc(C)nc(-c3ccccc3O)n2)c1O`: the inhibition was 84.7% (active). For `CNc1nc(-c2ccccc2)cc(-c2ccccc2)n1`, the inhibition was 21.8%.

As for `C=CCCC(=O)N1C[C@H]2CON(C)[C@H]2C[C@H]1c1cccc(Nc2ccccc2)c1`, the inhibition is 2.33%. For the compound `COc1cc(C(=O)N2CCN(S(=O)(=O)c3ccc(C(C)C)cc3)CC2)ccc1OCC(=O)N1CCOCC1`, the inhibition is -10.9%.

In the case of `COc1ccccc1NC(=O)c1ccc(C)s1`, the inhibition was 18%.

Consider `COc1ccc(-c2cc(C(=O)Nc3ccccc3O)c3ccccc3n2)cc1`, for which the inhibition was 41.1%. With `O=C(c1cccnc1)N(Cc1ccccc1)C(=O)c1cccnc1`, the inhibition was -2.46%. `CCCN(C(=O)COC(=O)CNS(=O)(=O)c1ccc(NC(C)=O)cc1)C1CCS(=O)(=O)C1` (stereo unspecified): the inhibition is -1.04%.

`CCOc1cc(N2CCOCC2)c(OCC)cc1NC(=O)c1cc(C)nc2ccccc12`: the inhibition is 20.8%.

On to `CC(=O)Nc1ccc(NC(=O)COc2ccccc2C(=O)Nc2cccc(Cl)c2Cl)cc1`, for which the inhibition is 63.3%. Under `CN(C)c1ccc(C(=S)N2CCN(C(=S)Nc3ccc(Cl)cc3)CC2)cc1` stands 95% (active); under `COCCNC(=S)N/N=C/c1c(C)[nH]c2ccccc12`, 2.4%; under `c1ccc(CNc2ncnc3[nH]ncc23)cc1`, -13.5%.

On to `O=C(CC1SC(N2CCOCC2)=NC1=O)Nc1ccccc1F` (stereo unspecified), for which the inhibition is -4.16%. Take `C/C(=N\NC(=O)c1ccoc1C)c1ccccc1O`: the inhibition was 95.2% (active). `COc1ccc(/C=N/NC(=O)c2cc(-c3cccc(C)c3)nc3ccccc23)cc1O`: the inhibition is 66.3%. Under `CCOc1ccc(NC(=O)N2CCN(CC)CC2)cc1` stands -5.71%; under `Nc1cc(=O)n(Cc2ccccc2)c(=O)n1Cc1ccccc1`, 0.22%; under `Cc1cccc(NC(=O)c2sc3nc4c(c(-c5ccco5)c3c2N)CCC4)c1`, 77.8% (active).

As for `COc1cccc2oc(CCc3ccccc3)cc(=O)c12`, the inhibition was -4.54%. As to `COc1cccc(CC(=O)Nc2ccc(-c3csc(C)n3)cc2)c1`, the inhibition was 22%. As to `CCC(=O)c1ccc(OCC(=O)Nc2ccc(N3CCCCC3)cc2)cc1`, the inhibition is 35.5%. Consider `C=CCn1c(=O)n(C)c2c(=O)n(C)c(=O)n(C)c21`, for which the inhibition is 1.14%. As to `O=C(NCCCO)c1cc2c([nH]c3ccccc32)c(-c2ccc(F)cc2)n1`, the inhibition is 73.4% (active).

On to `COc1ccc(Nc2ccc3ccccc3c2)cc1`, for which the inhibition was 31.3%.

As to `O=C(Nc1ccc(N2CCOCC2)cc1)c1cccc(S(=O)(=O)N2CCOCC2)c1`, the inhibition was 65.7%. For `COc1cc(CNC2CCCC2)c(Br)cc1OCc1ccccc1`, the inhibition is 79.2% (active).

Turning to `O=[N+]([O-])c1cc(S(=O)(=O)Nc2cccc(Cl)c2)ccc1N=Nc1c(O)[nH]c2ccccc12`, the inhibition is 101% (active). Consider `CN1CCN(c2ccc(S(=O)(=O)Nc3ccccc3)cc2[N+](=O)[O-])CC1`, for which the inhibition is -5.63%. For the compound `COc1ccc(NC(=O)/C(N=Nc2cccc(S(=O)(=O)Nc3ccc(SC(F)F)cc3)c2)=C(\C)O)cc1`, the inhibition was -19.4%. Consider `COC(=O)c1cnc(Nc2cc(C)ccc2OC)c2ccccc12`, for which the inhibition was 11.3%. For `O=C(N/N=C/c1cc(Cl)cc([N+](=O)[O-])c1O)C(O)(c1ccccc1)c1ccccc1`, the inhibition is 77.8% (active).

On to `NC(=O)c1ncn([C@@H]2O[C@H](CNCc3cnc(N4CCOCC4)s3)[C@@H](O)[C@H]2O)n1`, for which the inhibition was 12%. Under `O=C(Nc1ccccc1)Oc1cccc2cccnc12` stands -13.2%; under `CCN(CC)S(=O)(=O)c1cccc(NC(=O)c2ccc(S(=O)(=O)N3CCCC3)cc2)c1`, 41.2%; under `C/C(=N\NC(=O)c1ccc2ccccc2c1)c1cccnc1`, -22.1%. To `NC(=O)C1(Nc2ccccc2Cl)CCCC1` belongs -5.33%; to `O=C(O)/C=C\C(=O)Nc1ccc(OCc2ccccc2)cc1`, -11.2%; to `O=C(N/N=C/c1sc(N2CCCCC2)nc1-c1cccs1)c1cccnc1`, 76.7% (active). As to `CCCCN1C(=O)/C(=C2/C=CC=CN2C)SC1=S`, the inhibition was 8.97%.

`Cc1cccc(NC(=O)c2cccc(S(=O)(=O)N3CCCC3)c2)n1`: the inhibition was 26.2%.

As to `O=C(CSc1nnc(-c2c[nH]c3ccccc23)n1-c1ccc(F)cc1)NCc1ccco1`, the inhibition is 20.6%. Regarding `Cc1ccccc1OCC(=O)Nc1ccc(S(=O)(=O)N2CCOCC2)cc1`, the inhibition is -12.4%.

As for `CC(=O)c1ccc(NC(=O)Nc2ccc([N+](=O)[O-])cc2C)cc1`, the inhibition was 26.8%. `CCOc1ccc(-c2nnn(CC(=O)N3CCN(c4ccc(F)cc4)CC3)n2)cc1OCC`: the inhibition is 48.2%. Turning to `Cc1ccc(C)c(N2CCN(C(=O)CCCn3c(=O)c4cccn4c4cccnc43)CC2)c1`, the inhibition is 84.4% (active). As to `CC(C)C[C@H]1CN([C@@H](CC(C)C)CN2CCC[C@@H]2CN2C(=O)C(=O)NC[C@@H]2Cc2ccccc2)C(=O)C(=O)N1CCc1ccccc1`, the inhibition was 20.9%. To `CC(=O)N1CCc2ccc(N)cc21` belongs 12.2%; to `O=C(Cc1ccc([N+](=O)[O-])cc1)NCCc1ccc2c(c1)OCO2`, 30.8%; to `Oc1cccc(CCc2ccccn2)c1`, -0.288%.

For `COc1ccc(-c2c(C)cc3oc(=O)cc(-c4ccccc4)c3c2C)cc1C=O`, the inhibition is 75.1% (active). In the case of `CCOc1cc(NC(=O)c2ccccn2)c(OCC)cc1NC(=O)c1ccc(OC)cc1`, the inhibition is 72.3% (active). As for `CN(C)CCNC(=O)c1ccc(Cl)c2cc3ccccc3nc12`, the inhibition was -8.43%.

Regarding `COC(=O)C(C)Sc1ccc2nnc(-c3cccc(F)c3)n2n1` (stereo unspecified), the inhibition is -12.2%. Turning to `CCCOC(=O)c1[nH]c2c(c1C)C(=O)CC(c1cc(OC)c(OC)c(OC)c1)C2` (stereo unspecified), the inhibition is 81.3% (active).

As to `NC(=O)C1(N2CCCCC2)CCN(C(=S)Nc2ccc(Cl)cc2)CC1`, the inhibition was -24.6%.

`COc1cc(/C=N/NC(=O)Nc2ccccc2)ccc1OCCOc1ccccc1C`: the inhibition was 71.4% (active). On to `COc1ccc2cc(C(=O)NCC3CCCO3)[nH]c2c1` (stereo unspecified), for which the inhibition is -25.3%. `O=[N+]([O-])c1cc2ccccc2nc1-c1ccccc1`: the inhibition is -10.5%.

With `CCOc1cc(NC(=S)NCCCOC)c(OCC)cc1NC(=O)c1ccco1`, the inhibition is 28.5%. With `CN(C)c1ccc(CSc2ccccc2)cc1`, the inhibition is -8.91%.

As to `CC(=O)Nc1cccc(-c2csc(Nc3cccc(C)n3)n2)c1`, the inhibition is 76.4% (active). In the case of `COc1cc(OC)cc(-c2sc3ccc(OC)cc3c2-c2ccc3cc[nH]c3c2)c1`, the inhibition is 58.8%.

For `CC(C)=CCc1ccc(O)c(=O)cc1C(C)C`, the inhibition was 12.4%. Under `CS(=O)(=O)c1ccc2nc(NC(=O)c3ccc(Cl)nc3)sc2c1` stands 32.9%; under `Nc1ccc2c(c1)C(O)c1ccc(Cl)cc1-2` (stereo unspecified), -14.5%. On to `Cc1nc(NC(=O)CN(C)S(=O)(=O)c2ccc(Cl)cc2)sc1C`, for which the inhibition was 2.99%.

On to `O=C(NCC1CCCO1)c1cc2c([nH]c3ccccc32)c(-c2ccc(F)cc2)n1` (stereo unspecified), for which the inhibition was 64.1%.

Consider `O=C1c2ccccc2C(=O)C1C(=O)C1CC1`, for which the inhibition is -19.4%.

As to `O=C(NCC1CCCCC1)NCC1CCCCC1`, the inhibition was -12.9%.

On to `O=C(Nc1ccc(C(F)(F)F)cc1)c1cccc(-n2cnnn2)c1`, for which the inhibition was 9.16%.

Take `CN1CCOC1c1ccc(C2OCCN2C)cc1` (stereo unspecified): the inhibition was -6.99%.

As to `COc1cc(O)c2c(=O)c3c(O)c(O)ccc3oc2c1OC`, the inhibition was 10.1%. On to `COc1ccc(-n2c(SCC(=O)NCc3cccs3)nnc2-c2ccoc2C)cc1`, for which the inhibition was -3.66%. In the case of `COc1ccc(-c2csc(Cc3nc(O)cs3)n2)cc1`, the inhibition is 56.2%. `CCCN(CCC)S(=O)(=O)c1cc2c(cc1Br)CCN2C(=O)CC`: the inhibition was 7.1%. On to `COC(=O)CC(CC(=O)OC)n1cccc1`, for which the inhibition was -7.62%. For `CC(C)CC(=O)N1CCN(Cc2ccccc2Br)CC1`, the inhibition was 82.7% (active).

In general, inhibition refers to the drop in the measured response relative to a control, in per cent.
